An excerpt weighted towards active compounds, which were near 6.8% of everything screened.
PINK1 modulator – changes PINK1 expression; PINK1 immunofluorescence, high-content cytometry, 24 h; Potency, µM (top dose mostly 76.6 µM), without a hit: top-dose activation (PINK1 increase), usual class: activators; 410,000 compounds, 0.2% hits; active = well fitted activation curve with a large enough effect; inconclusive = small, poorly fitted or top-dose-only effect; cell line not stated here; also: % of control where 0% means no effect; nearly all actives have a fitted effect of over 65% in size
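Stable cell line treated 24 h with compounds at 5 concentrations (CCCP controls), then fixed and immunostained for PINK1 plus nuclear and cell stains; PINK1 immunofluorescence quantified by laser-scanning microplate cytometry.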
TSG101-PTAP inh – blocks PTAP/TSG101 interaction to inhibit HIV-1 budding; Q99816; 340,000 tested, under 10 active; AID 493005; Potency, µM (titrated, usually from 115 µM), without a hit: top-dose activity change, negative = inhibition, most hits filed as inhibitors; Fluorescence polarization, FITC-PTAP peptide / Tsg101 binding; active = well fitted inhibition curve with a large enough effect in the main read-out, with a control signal flat, not every such curve was filed as active; inconclusive = small, poorly fitted or top-dose-only effect, or effect the other way, or a change in a side signal; inactive = no such curve, though single readings can be large or run the other way; also: % of control where 0% means no effect
Target sequence (Q99816 whole entry, looked up): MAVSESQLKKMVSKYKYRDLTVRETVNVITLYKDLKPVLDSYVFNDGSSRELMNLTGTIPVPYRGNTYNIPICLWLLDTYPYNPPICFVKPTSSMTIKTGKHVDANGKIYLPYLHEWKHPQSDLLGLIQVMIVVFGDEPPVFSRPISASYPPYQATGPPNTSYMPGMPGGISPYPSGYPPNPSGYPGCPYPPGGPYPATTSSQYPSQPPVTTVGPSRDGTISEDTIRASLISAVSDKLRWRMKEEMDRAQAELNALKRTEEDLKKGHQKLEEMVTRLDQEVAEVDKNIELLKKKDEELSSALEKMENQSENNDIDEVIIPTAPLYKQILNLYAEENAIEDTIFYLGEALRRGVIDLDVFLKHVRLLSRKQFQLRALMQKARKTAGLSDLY
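Fluorescence polarization binding of Tsg101 binding domain (10 uM final) to FITC-labeled PTAP peptide (50 nM final) in HEPES pH 7.5 buffer with NaCl, Tween 20, EDTA, TCEP. Compounds added before peptide; binding 20 min at RT.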
KB-V1 MDR tox – kills drug-selected multidrug resistant KB-V1 cells. KB-V1 MDR cells viability, CellTiter-Glo, 72 h. Potency, µM (highest dose often 46.1 µM), hits mostly cytotoxic. 400,000 compounds, 3.4% hits. AID 1347076; also: % is scaled to controls: 0 for no effect and ±100 for the full control effect; nearly all actives have a fitted effect of over 60% in size
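KB-V1 cells (P-gp-expressing MDR subline of KB-3-1) in phenol-red-free DMEM with 10% FBS were exposed to library compounds over a concentration series for 72 h at 37 degrees C. Viability read by CellTiter-Glo luminescence; concentration-effect curves fitted after normalization.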
SW480 rereplic – induces DNA re-replication in SW480 colon adenocarcinoma cells | SW480 DNA re-replication, Hoechst DNA content imaging, 48 h | Potency, µM (series often up to 46.1 µM), inactives show at the highest dose re-replication activation, hits mostly activators | 340,000 compounds, 1.8% hits | AID 624297; also: % of control where 0% means no effect; nearly all actives have a fitted effect of over 55% in size
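Image-based read-out: total Hoechst fluorescence of nuclei (405 nm excitation, 500-530 nm emission), with hits raising the fraction of high-intensity nuclei. SW480 colon cells incubated 48 hr with compounds at 37 C.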
MCF10A rerep – DNA re-replication induction in MCF 10a cells; 350,000 compounds, 2.9% hits; MCF 10A DNA re-replication, Hoechst nuclear intensity, 48 h; Potency, µM (highest dose often 46.1 µM), without a hit: at the top dose activity, positive = re-replication, actives largely listed as activators; also: % of control where 0% means no effect; nearly all actives have a fitted effect of over 50% in size
KB-3-1 cytotox – KB-3-1 parental cell cytotoxicity. 400,000 compounds, 1.4% hits. KB-3-1 viability, CellTiter-Glo ATP luminescence, 72 h. Potency, µM (top dose mostly 46.1 µM), usual class: cytotoxic; also: % is scaled to controls: 0 for no effect and ±100 for the full control effect; nearly all actives have a fitted effect of over 60% in size
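KB-3-1 cells, DMEM (no phenol red) + 10% FBS; compound by pin transfer, 72 h, 37 °C. Readout: CellTiter-Glo luminescence after 10 min. Data normalized, curve-fitted.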
* marks the source's active call; other numbers are inactive results; i = inactive; ? = inconclusive; . = no result shown; [ ] = remark or other dose. Unless noted, calls follow the shape of the dose curve; as a rule, active = well fitted curve in the direction sought with a large enough effect; inconclusive = small, poorly fitted or top-dose-only effect, or another doubt; inactive = no such curve, though single readings can be large; an effect the other way counts as inactive or inconclusive. Potency is read from the fitted curve at half-maximal effect.

SMILES | PINK1 modulator | TSG101-PTAP inh | KB-V1 MDR tox | SW480 rereplic | MCF10A rerep | KB-3-1 cytotox
Cc1nn(-c2ccccc2)c2c1N(CC(=O)N1CCN(c3ccc(Cl)cc3)CC1)C(=O)CS2 | 3% | . | i | . | . | i
COc1ccccc1C1CN(Cc2c(C)nn(C)c2Cl)Cc2ccccc2O1 (stereo not given) | -1% | . | . | . | . | .
COc1ccc(N2CCN(C(=O)c3cccc(S(=O)(=O)N4CCc5ccccc54)c3)CC2)cc1 | 1% | 0% | i | 28% | ? | i
COc1cc2oc3ccc(C#Cc4ccc(N)cc4)cc3c(=O)c2cc1OC | 7% | . | i | 0% | 23µM* | i
Cc1ccc2cc(C#N)c(SCc3nnc(-c4ccccc4[N+](=O)[O-])o3)nc2c1 | 6% | 1% | 13µM* | 14% | 2% | 9.2µM*
CCOC(=O)c1ccc(NC(=O)c2nc(S(=O)(=O)Cc3ccccc3)ncc2Cl)cc1 | 3% | 5% | ? | -5% | 2.9µM* | 21µM*
O=C(Cn1cc(SCc2ccc(C(F)(F)F)cc2)c2ccccc21)N1CCCCC1 | 1% | . | . | . | . | .
O=C(Nc1ccc(F)cc1Cl)C1Cc2ccccc2N1C(=O)c1ccccc1 (stereo not given) | 2% | . | i | . | . | i
Cc1cccc(C)c1OCCNC(=O)C(=O)NCc1ccco1 | 6% | -1% | ? | 2.9µM* | 2.9µM* | 1.5µM*
Cc1ccc(CSC2=Nc3ccccc3C3=NC(CC(=O)NC4CCCCC4)C(=O)N23)cc1 (stereo not given) | 2% | . | . | . | . | .
Cn1nc(-c2ccccc2F)c2cc(C(=O)Nc3ccc4c(c3)OCCO4)sc21 | 1% | -1% | ? | 1% | ? | ?
O=C(COc1ccc(S(=O)(=O)N2CCOCC2)cc1Cl)NCCCn1ccnc1 | 3% | -4% | i | 7.3µM* | ? | i
COc1ccc(Cn2c(O)c(C=Nc3ccc(O)cc3)c3ccccc3c2=O)cc1 | 6% | ? | 21µM* | ? | 6.5µM* | ?
COc1cccc(CNc2ncnc3onc(C)c23)c1 | 0% | . | i | . | . | 21µM*
O=C1C=C(NCCN2CCOCC2)C(=O)c2cnccc21 | . | . | . | 10µM* | ? | .
COC(=O)c1cc(=O)c2c([N+](=O)[O-])ccc(OC)c2o1 | -1% | 1% | i | -4% | -1% | i
CCn1c(CCl)nc2cc(S(=O)(=O)N3CCOCC3)ccc21 | 8% | 0% | i | 15µM* | ? | ?
CC(C)(C)OC(=O)N1CCC(c2c(C(=O)NCCN3CCOCC3)cnn2-c2ccc(F)cc2)CC1 | 1% | . | i | . | . | i
CCCNC(=O)C1CCN(S(=O)(=O)c2ccc(Br)cc2)CC1 | 11%[38.3 µM] | -5% | 16µM* | -1% | 2% | i
CC(=O)Nc1cccc(-c2csc(Nc3ccc(C)cn3)n2)c1 | 0% | -3% | i | 13% | 34% | i
CN(C)c1ccc(S(=O)(=O)N2CCCCC2)cc1NC(=O)CCNC(=O)c1ccc(Cl)cc1 | 0% | -2% | 21µM* | -1% | 4% | i
COc1ccccc1C=Cc1ccnc2ccccc12 | 3% | 0% | ? | 2% | ? | ?
CC(CCc1ccccc1)NC(=O)COC(=O)c1cc(NS(=O)(=O)c2ccc(Cl)c([N+](=O)[O-])c2)ccc1O (stereo not given) | 1% | -4% | ? | 11% | 6.5µM* | i
COc1ccc(S(=O)(=O)Nc2cccc3ccc(O)cc23)cc1 | 3% | -1% | ? | ? | 21µM* | 15µM*
CCOc1ccccc1-c1cc(C(=O)N/N=C/c2cccnc2)c2ccccc2n1 | 2% | -3% | i | 5% | 17% | i
SMILES | PINK1 modulator | TSG101-PTAP inh | KB-V1 MDR tox | SW480 rereplic | MCF10A rerep | KB-3-1 cytotox
CCc1nc2cccnc2n1-c1ccc(CC(=O)O)cc1 | 5% | -5% | i | -5% | 8% | i
Cc1ccc(C2CC(=O)n3nc(-c4cccc(C)c4)nc3S2)cc1 (stereo not given) | -3% | . | ? | . | . | i
NC(CCc1ccccc1)c1csc(NC(=O)Nc2ccccc2Oc2ccccc2)n1 (stereo not given) | -1% | . | 23µM* | . | . | ?
COc1cc(NC(=O)CC2C(=O)N(c3ccc(Cl)cc3)C(=O)N2Cc2cccs2)cc(OC)c1 (stereo not given) | 0% | . | . | . | . | .
CCOc1cc(NS(C)(=O)=O)c(OCC)cc1NC(=O)c1cccs1 | 0%[38.3 µM] | -3% | 9.2µM* | 1% | 6% | ?
CCCCCc1c(-c2ccc(OC)cc2)ncn1CCc1ccccc1OC | -1% | . | 10µM* | . | . | ?
CC1(C(=O)Nc2cccc(C#N)c2)CCN1C(=O)Cc1ccc(-c2ccccc2)cc1 (stereo not given) | -1% | . | i | . | . | i
ClC(Cl)(Cl)c1nc2ccccc2n2nncc12 | -2% | -4% | i | 13µM* | ? | ?
COC(=O)NCCOc1nc(N(C)C)nc(N(C)C)n1 | 1% | -5% | i | -4% | 25% | i
Cc1ccc(N=C2NC(=O)/C(=C\c3ccco3)S2)cc1 | 4% | 0% | i | . | -5% | i
CCc1nnc2n1N=C(c1ccc(OC)cc1)CS2 | 4%[38.3 µM] | -5% | 16µM* | ? | 10% | 23µM*
COc1ccccc1CN(Cc1nc2ccccc2c(=O)[nH]1)S(=O)(=O)c1ccc2ccccc2c1 | . | -2% | 13µM* | ? | -18% | i
COc1ccc(N/C=C\C(=O)c2ccc(Br)cc2)cc1OC | 40µM* | ? | i | 0% | 0% | i

Screening results as filed in PubChem BioAssay.
